# This is part of a sample that, as a whole, favours compounds with a hit. Of some 83,000 tested, about 20% had one in any assay.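 How to read the values: 0–100, growth inhibition (40 = 60% inhibited); 0, no net growth; -100 to 0, cell death (-40 = 40% of starting cells died; -100 = all dead).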 Values without a mark were called inactive. Calls of active or inactive are those of the source. How the source made its calls: active means growth percent below 10; inactive means the rest.
# Tests used:
# Test in all cases: NCI-60 one-dose screen, 48 h (100 = growth as untreated, 0 = no growth, -100 = all killed)
# Conditions in all cases: 10 µM unless noted
# HCT-15 colon = system: HCT-15 colon
# HT29 colon = system: HT29 colon
# SNB-75 CNS = system: SNB-75 CNS
# SNB-19 CNS = system: SNB-19 CNS
# U251 CNS = system: U251 CNS
# PC-3 prostate = system: PC-3 prostate
# SK-MEL-5 melanoma = system: SK-MEL-5 melanoma
# UACC-62 melanoma = system: UACC-62 melanoma
# LOX IMVI melanoma = system: LOX IMVI melanoma
# SK-MEL-28 melanoma = system: SK-MEL-28 melanoma
SMILES,growth (HCT-15 colon),growth (HT29 colon),growth (SNB-75 CNS),growth (SNB-19 CNS),growth (U251 CNS),growth (PC-3 prostate),growth (SK-MEL-5 melanoma),growth (UACC-62 melanoma),growth (LOX IMVI melanoma),growth (SK-MEL-28 melanoma)
c1cc(OCCCCCOc2cccc(-c3nc4ccccc4[nH]3)c2)cc(-c2nc3ccccc3[nH]2)c1,12.3%,5.53% (active),31.4%,22.3%,6.76% (active),-13.1% (active),-81.5% (active),8.55% (active),-27.8% (active),18.7%
CN1CCOCCN(C)Cc2ccc3ccc(cc3c2)CN(C)CCOCCN(C)Cc2ccc3ccc(cc3c2)C1,73.2%,7.33% (active),78.3%,86.5%,80.7%,55.5%,99.4%,104%,93.8%,105%
C=C(C)[C@@H]1CC[C@]2(C(=O)N3CCN(C)CC3)CC[C@]3(C)[C@H](CC[C@@H]4[C@@](C)(CCC(=O)O)[C@H](C(=C)C)CC[C@]43C)[C@@H]12,82.5%,78%,76%,93.6%,79.7%,55.4%,82.7%,71.3%,92.5%,99%
CN(C)CCCn1c2c(c3ccncc3c1=O)C(=O)c1ccccc1-2,2.9% (active),2.14% (active),21%,1.91% (active),0.267% (active),-18.5% (active),-94.3% (active),-56.7% (active),-42.3% (active),-43.1% (active)
COc1nc(/C=C\Nc2ccc3c(c2)OCCOCCOCCOCCO3)nc(OC)n1,91.5%,99.5%,72.3%,103%,103%,99.4%,97.5%,93.3%,92.1%,104%
CC(=O)c1ccc(-n2cc(CN3CCN(c4cc5c(cc4F)c(=O)c(C(=O)O)cn5C4CC4)CC3)nn2)cc1,93.8%,90.8%,92.7%,98.2%,98.4%,83.9%,84.3%,90.5%,55.4%,99.3%
C=CCn1cc(-c2nc3ccccc3s2)c2cc(-c3ccc4c5c(cccc35)C(=O)N(CCO)C4=O)ccc21,94.3%,98.2%,98.9%,93.1%,97.2%,83.7%,96.1%,94.9%,95.4%,110%
CCOC(=O)c1ccc[nH]1,93.9%,106%,84.2%,99.4%,96.6%,91.8%,98.4%,103%,94.1%,115%
O=C(C[C@]1(O)C(=O)Nc2ccc(Br)cc21)c1ccco1,105%,101%,96.1%,95.6%,100%,92.6%,93.3%,90.7%,89.9%,117%
CCN(CC)C(=O)CC1=C(C)/C(=C/c2[nH]c(-c3ccc[nH]3)cc2OC)N=C1C,1.25% (active),12.4%,14.2%,42.4%,23.9%,3.87% (active),-59.3% (active),-51.8% (active),-58.8% (active),25.6%
N=C(N)c1ccc(-c2ccc(-c3ccccc3)o2)o1,13%,4.83% (active),32.8%,38.3%,10.3%,30.4%,30.5%,61.9%,14.3%,69.1%
O=C(OCc1ccc2c(Cl)cc(Cl)c(O)c2n1)N1CCN(C(=O)c2cc3ccccc3[nH]2)CC1,22.2%,59.3%,36.3%,24.5%,13.6%,24.9%,25.1%,-2.56% (active),24.6%,39.2%
N#Cc1ccccc1-c1ccc(CN2C(=O)S/C(=C\c3ccc(Br)cc3)C2=O)cc1,98.7%,104%,82.8%,93.5%,96.4%,99.9%,98.7%,88.7%,101%,108%
CCOC(=O)CC[C@H](NC(=O)c1ccc(N(C)Cc2cnc3nc(N)nc(N)c3n2)c2ccccc12)C(=O)OCC,30%,12.5%,76%,33.7%,33%,24.3%,23.4%,18.5%,17.6%,47.8%
CCCCCCCCn1ccc2cc(NC(=O)CN3CCN(c4cc(C)nc(Cl)n4)CC3)ccc21,76.3%,77.3%,82.9%,88.9%,89.5%,61.4%,59.3%,64.5%,94.2%,90.9%

# Reference: PubChem BioAssay (NCI)
